# Data published in the supplement of paper PMC12067093, “Discovery and optimisation of a covalent ligand for TRIM25 and its application to targeted protein ubiquitination” (Chemical Science, 2025).
# The full data set covers some 21,000 targets. This sample favours those with the largest changes.
# Compound: CC1Cc2ccccc2N1C(=O)C1CCCN(C1)C(=O)CCl (mixture of isomers) [TRIM25 ligand 11 (diastereomer mixture)]
# Assay: probe-labelled cysteine peptide fold change vs DMSO (competition) (log2 fold change); higher = less target engagement (more negative = stronger competition)
# Conditions: THP-1, incubation time: 4 h
# 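Also: competitive chemoproteomic profiling in live THP-1 cells with an iodoacetamide desthiobiotin (IA-DTB) probe, comparing probe-labelled peptide intensities in compound-treated cells against DMSO-treated controls.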
# Chain of UniProt Q96CW6 (Q96CW6 whole entry, looked up): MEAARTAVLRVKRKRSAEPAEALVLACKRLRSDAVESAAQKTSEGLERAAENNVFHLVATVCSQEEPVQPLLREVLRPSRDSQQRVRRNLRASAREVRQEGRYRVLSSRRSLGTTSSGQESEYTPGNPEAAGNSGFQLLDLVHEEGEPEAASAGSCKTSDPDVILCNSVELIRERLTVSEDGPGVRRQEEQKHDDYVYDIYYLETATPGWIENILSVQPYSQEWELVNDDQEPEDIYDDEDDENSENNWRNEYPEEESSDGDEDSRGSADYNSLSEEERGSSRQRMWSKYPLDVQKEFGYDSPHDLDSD
# Chain of UniProt Q9UHB9 (Q9UHB9 whole entry, looked up): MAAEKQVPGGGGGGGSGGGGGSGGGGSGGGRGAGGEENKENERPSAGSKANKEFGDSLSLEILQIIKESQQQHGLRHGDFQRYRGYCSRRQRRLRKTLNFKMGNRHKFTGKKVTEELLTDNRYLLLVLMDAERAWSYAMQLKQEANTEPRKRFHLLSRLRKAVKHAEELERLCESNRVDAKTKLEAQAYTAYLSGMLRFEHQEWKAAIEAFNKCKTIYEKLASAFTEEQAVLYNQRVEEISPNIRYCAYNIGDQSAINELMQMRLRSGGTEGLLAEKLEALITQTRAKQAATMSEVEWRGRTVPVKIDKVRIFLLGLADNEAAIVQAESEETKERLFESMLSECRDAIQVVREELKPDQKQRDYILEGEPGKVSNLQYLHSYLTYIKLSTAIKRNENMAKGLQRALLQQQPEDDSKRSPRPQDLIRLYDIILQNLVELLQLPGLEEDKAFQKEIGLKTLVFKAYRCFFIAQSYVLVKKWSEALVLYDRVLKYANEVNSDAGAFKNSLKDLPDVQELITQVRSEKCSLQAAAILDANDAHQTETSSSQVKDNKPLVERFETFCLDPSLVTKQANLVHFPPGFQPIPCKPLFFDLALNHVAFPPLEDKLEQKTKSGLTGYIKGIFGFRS
# Chain of UniProt Q9Y3I0 (Q9Y3I0 whole entry, looked up): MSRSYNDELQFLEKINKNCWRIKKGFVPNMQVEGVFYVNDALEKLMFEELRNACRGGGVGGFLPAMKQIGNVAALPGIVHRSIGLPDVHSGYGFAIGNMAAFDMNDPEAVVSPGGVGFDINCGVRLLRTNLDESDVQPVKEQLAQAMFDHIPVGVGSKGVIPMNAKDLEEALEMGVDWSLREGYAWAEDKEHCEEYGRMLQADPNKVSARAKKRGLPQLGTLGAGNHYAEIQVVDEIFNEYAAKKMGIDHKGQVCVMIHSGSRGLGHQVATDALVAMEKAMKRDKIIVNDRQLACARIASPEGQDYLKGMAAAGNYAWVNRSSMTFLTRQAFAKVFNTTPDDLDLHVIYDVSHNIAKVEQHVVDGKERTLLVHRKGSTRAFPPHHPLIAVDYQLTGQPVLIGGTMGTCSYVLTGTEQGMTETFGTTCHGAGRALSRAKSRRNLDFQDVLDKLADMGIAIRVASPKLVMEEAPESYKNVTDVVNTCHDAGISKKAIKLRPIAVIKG
# Chain of UniProt O95391 (O95391 whole entry, looked up): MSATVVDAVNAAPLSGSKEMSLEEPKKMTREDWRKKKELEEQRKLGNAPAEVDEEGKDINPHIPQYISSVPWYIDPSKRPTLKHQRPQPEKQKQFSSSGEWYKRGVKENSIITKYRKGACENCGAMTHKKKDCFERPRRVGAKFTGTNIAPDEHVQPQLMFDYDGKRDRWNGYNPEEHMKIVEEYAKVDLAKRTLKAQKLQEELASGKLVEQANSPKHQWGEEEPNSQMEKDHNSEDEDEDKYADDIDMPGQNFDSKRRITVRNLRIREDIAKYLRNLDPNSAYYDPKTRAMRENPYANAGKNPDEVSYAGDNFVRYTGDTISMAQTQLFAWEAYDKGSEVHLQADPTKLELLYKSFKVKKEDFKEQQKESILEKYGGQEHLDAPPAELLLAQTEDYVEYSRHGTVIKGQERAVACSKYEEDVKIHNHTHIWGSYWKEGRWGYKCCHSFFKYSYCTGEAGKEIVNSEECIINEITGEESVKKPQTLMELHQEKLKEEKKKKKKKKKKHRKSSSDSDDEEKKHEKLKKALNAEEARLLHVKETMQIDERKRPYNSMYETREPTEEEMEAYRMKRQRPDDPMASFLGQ
# Chain of UniProt Q99470 (Q99470 whole entry, looked up): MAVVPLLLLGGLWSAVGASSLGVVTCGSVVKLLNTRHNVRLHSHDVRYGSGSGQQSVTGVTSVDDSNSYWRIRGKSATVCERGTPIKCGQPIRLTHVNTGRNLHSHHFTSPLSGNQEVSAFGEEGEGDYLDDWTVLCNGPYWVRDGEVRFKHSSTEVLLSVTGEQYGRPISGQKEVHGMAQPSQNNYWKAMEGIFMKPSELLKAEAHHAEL
# Chain of UniProt Q96T23 (Q96T23 whole entry, looked up): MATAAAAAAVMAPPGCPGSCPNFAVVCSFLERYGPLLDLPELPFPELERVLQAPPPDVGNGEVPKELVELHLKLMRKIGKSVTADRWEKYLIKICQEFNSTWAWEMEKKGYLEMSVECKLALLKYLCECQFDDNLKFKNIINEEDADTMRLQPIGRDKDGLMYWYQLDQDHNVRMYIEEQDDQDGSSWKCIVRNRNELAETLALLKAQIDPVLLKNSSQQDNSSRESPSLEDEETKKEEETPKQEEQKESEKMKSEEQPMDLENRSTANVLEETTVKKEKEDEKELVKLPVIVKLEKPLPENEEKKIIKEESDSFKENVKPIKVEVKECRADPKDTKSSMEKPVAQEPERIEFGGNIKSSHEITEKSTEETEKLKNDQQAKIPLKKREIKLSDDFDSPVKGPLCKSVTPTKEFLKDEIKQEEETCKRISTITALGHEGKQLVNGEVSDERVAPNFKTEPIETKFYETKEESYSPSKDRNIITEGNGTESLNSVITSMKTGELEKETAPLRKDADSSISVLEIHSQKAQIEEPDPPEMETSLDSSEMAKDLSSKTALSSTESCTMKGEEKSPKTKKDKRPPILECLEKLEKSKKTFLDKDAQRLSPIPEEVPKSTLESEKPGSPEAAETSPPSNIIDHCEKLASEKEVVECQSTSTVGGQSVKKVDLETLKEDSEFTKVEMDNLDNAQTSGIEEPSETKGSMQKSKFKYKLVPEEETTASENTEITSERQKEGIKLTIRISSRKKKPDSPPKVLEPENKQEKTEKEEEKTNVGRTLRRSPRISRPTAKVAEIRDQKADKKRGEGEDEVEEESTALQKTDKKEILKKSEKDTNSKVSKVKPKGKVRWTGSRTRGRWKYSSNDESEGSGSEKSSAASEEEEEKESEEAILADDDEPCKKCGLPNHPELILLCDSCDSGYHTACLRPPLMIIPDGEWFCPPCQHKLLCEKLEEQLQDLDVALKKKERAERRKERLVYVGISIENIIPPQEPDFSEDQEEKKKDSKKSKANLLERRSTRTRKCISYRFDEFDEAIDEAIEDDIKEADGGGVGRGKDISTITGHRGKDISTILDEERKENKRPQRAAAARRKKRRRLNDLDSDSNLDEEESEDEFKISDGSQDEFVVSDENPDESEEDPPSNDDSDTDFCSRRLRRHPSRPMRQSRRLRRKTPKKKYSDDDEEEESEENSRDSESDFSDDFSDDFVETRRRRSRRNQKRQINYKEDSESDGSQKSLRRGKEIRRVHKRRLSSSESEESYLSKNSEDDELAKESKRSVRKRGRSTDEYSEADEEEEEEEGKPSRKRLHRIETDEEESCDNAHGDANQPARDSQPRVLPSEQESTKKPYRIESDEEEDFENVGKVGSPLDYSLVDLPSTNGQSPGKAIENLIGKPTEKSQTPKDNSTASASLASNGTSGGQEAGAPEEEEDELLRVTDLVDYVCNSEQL
Target,probe-labelled cysteine peptide fold change (10 µM),probe-labelled cysteine peptide fold change (50 µM)
RSF1_Q96T23_1311_IETDEEESCDNAHGDANQPAR (UniProt Q96T23),0.0514,0.0946
SRP68_Q9UHB9_173_LCESNR (UniProt Q9UHB9),0.14,0.559
SLU7_O95391_445_CCHSFFK (UniProt O95391),0.132,0.191
RTCB_Q9Y3I0_485_NVTDVVNTCHDAGISK (UniProt Q9Y3I0),-0.0281,-0.0777
SLC7A6OS_Q96CW6_62_AAENNVFHLVATVCSQEEPVQPLLR (UniProt Q96CW6),-0.0977,-0.671
SDF2_Q99470_137_NLHSHHFTSPLSGNQEVSAFGEEGEGDYLDDWTVLCNGPYWVR (UniProt Q99470),0.298,0.622
